Screening data from PubChem.
Pf growth 96h: P. falciparum growth inhibition at 96 hour, primary screen for plastid delayed-death inhibitors; P. falciparum luciferase reporter growth, 96 h; Potency, µM (top dose mostly 28.7 µM), most hits filed as inhibitors; actives 6.9% (n = 320,000)
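Readout is luminescence from an integrated firefly luciferase in P. falciparum. Red cells, 2% hematocrit and 0.05% parasitemia final, were cultured with compound through two parasite generations (96 hours) at 37 C, 5% CO2.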
Shiga inhibitor: Shiga toxin inhibition; inhibition, % at 38.7 µM; actives 9.2% (n = 290,000); Vero cells, Shiga toxin protein synthesis inhibition reporter; AID 2315; in the data active means inhibition mostly above about 28%, no sharp cut-off; inactive means mostly below about 43%
Pf growth 48h: P. falciparum growth inhibition at 48 hours (one generation) | Potency, µM (series often up to 28.7 µM), most hits filed as inhibitors | AID 504832 | actives 5.9% (n = 310,000) | P. falciparum luciferase growth in erythrocytes, 48 h
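First compound was added to culture medium, then infected red cells at 0.1% parasitemia and 2% hematocrit (final). After incubation at 37 C under 5% CO2, luciferase detection reagent was dispensed and light output recorded.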
CHX counter: affects cycloheximide protein synthesis inhibition readout, counter-screen; actives 12% (n = 300,000); max response, %; cell reporter, cycloheximide protein synthesis inhibition counterscreen; in the data active means max response mostly above about 13%, no sharp cut-off; inactive means mostly below about 14%; further: read at 38.3 µM for the half of the compounds with a filed dose
Of the large screens only hits and unclear results are named; the others gave an inactive call; ! = not confirmed by another sample. Shown are actives, neighbours in structure and some others; about 21% of the full set was active somewhere. Unless noted, the call rests on the fitted dose curve; in most records, active means well fitted inhibition curve with a large enough effect; inconclusive means small, poorly fitted or top-dose-only effect, or another doubt; inactive means no such curve, though single readings can be large or run the other way.

CC(C)NC(=O)CN1CCC(c2ccccc2)C(O)C1 (stereo not given)	none
COc1ccccc1-n1cc(-c2ccc(Br)cc2)[nH]c1=S	Pf growth 48h inconclusive, CHX counter 17
COc1ccc(CNC(=O)CN(CC2CCCO2)C(=O)CNS(=O)(=O)c2ccc(F)cc2)cc1 (stereo not given)	Pf growth 96h 10µM
CC1CCCCN1C(=O)CSc1nc2ccsc2c(=O)n1Cc1ccccn1 (stereo not given)	Shiga inhibitor 40
O=C(NCCCSc1ccccc1)c1cccnc1	none
Cc1ccc(C(C)C)c(OCC(=O)NC2CCN(C)CC2)c1	none
COc1ccc(S(=O)(=O)Cc2ccc(C(=O)N3CCN(c4ccc(Cl)cc4)CC3)o2)cc1	none (no result: Pf growth 48h)
Cc1c(OCc2ccc([N+](=O)[O-])cc2)ccc2c3c(c(=O)oc12)CCC3	CHX counter 31
COc1cccc2c1OCC/C2=N\NC(=O)C(C)Oc1ccc([N+](=O)[O-])cc1 (stereo not given)	none
O=C(CSc1ncccn1)Nc1ccccc1	Pf growth 96h inconclusive
O=C(NNC(=O)c1cc(Cl)ccc1O)c1cccs1	Pf growth 96h inconclusive, Shiga inhibitor 49, CHX counter 29
Nc1nnc(SCc2cccc(C(F)(F)F)c2)s1	CHX counter 11
O=C(NCc1cccnc1)c1cc(S(=O)(=O)N2CCCC2)c(Cl)cc1Cl	none
CCc1cc2ccc(C)cc2nc1SCC(=O)NC1CCCC1	Pf growth 96h inconclusive
C#CCOCCOCCOCCNc1nc(N2CCOCC2)nc(N2CCN(C(=O)[C@H]([C@@H](C)CC)n3cc([C@@H](N)CC(C)C)nn3)CC2)n1	Pf growth 96h 6.6µM, Pf growth 48h inconclusive
O=C1CC2(CCN(S(=O)(=O)c3ccccc3F)CC2)Oc2ccccc21	Pf growth 96h inconclusive (no result: Shiga inhibitor, CHX counter)
CCN(CC(=O)Nc1ccccc1C(F)(F)F)C(=O)c1ccc2[nH]c3c(c2c1)CC(C)CC3 (stereo not given)	Pf growth 96h inconclusive, Pf growth 48h 15µM (no result: Shiga inhibitor, CHX counter)
O=C1c2ccccc2S(=O)(=O)N1CCOc1ccc(F)cc1	CHX counter 20.9
Nc1nnc(SCc2coc(-c3ccc(Cl)cc3)n2)s1	Shiga inhibitor 64, CHX counter 39 (no result: Pf growth 96h)
Cc1cc(C)c(S(=O)(=O)N2CCN(C(=O)C3COc4ccccc4O3)CC2)c(C)c1 (stereo not given)	Pf growth 48h inconclusive (no result: Shiga inhibitor, CHX counter)
N#Cc1ccsc1NC(=O)COC(=O)c1cc(Br)ccc1O	Shiga inhibitor 84, Pf growth 48h inconclusive, CHX counter 45
Cc1cc(=O)nc2c3ccccc3n(C(C)C(=O)Nc3c(F)c(F)c(F)c(F)c3F)n12 (stereo not given)	Pf growth 48h 3.3µM
O=C(Nc1nnc(C2CC2)s1)c1ccncc1	none
COc1ccc(OCc2cc(C(=O)N(C)CC3CCCCO3)no2)c(Cl)c1 (stereo not given)	Pf growth 96h inconclusive, Shiga inhibitor 79, CHX counter 48
COC(=O)c1cc(S(=O)(=O)N2CCCCC2)ccc1N1CCOCC1	Pf growth 48h inconclusive (no result: Shiga inhibitor, CHX counter)
C=C(C(=O)c1ccccc1)C(C(=C)C(=O)c1ccccc1)c1ccc(OC)cc1	Pf growth 96h inconclusive, Pf growth 48h 2.1µM
O=C1c2ccccc2NC(c2ccc(O)cc2)N1/N=C/c1ccc(O)cc1 (stereo not given)	Shiga inhibitor 43, CHX counter 19
CCC(=O)Nc1ccccc1C(=O)OCc1ccc(C(=O)c2ccccc2)cc1	CHX counter 25
C#CCOCCOCCOCCNc1nc(N2CCN(C(=O)[C@H]([C@@H](C)CC)n3cc([C@@H](N)Cc4ccc(O)cc4)nn3)CC2)nc(N2CCN(C(=O)[C@H](Cc3ccc(O)cc3)n3cc([C@@H](N)C(C)CC)nn3)CC2)n1 (stereo not given in full)	Pf growth 96h inconclusive, Pf growth 48h inconclusive
O=C1CN(CC(=O)N2CCCCC2)c2ccccc2O1	Pf growth 96h inconclusive, CHX counter 23.6
CN(C)/C=N/NC(=O)c1ccccc1	Pf growth 48h inconclusive
CCOc1ccccc1N(CC(=O)Nc1ccc(OC)cc1OC)S(=O)(=O)c1ccccc1	Pf growth 48h inconclusive
CC(=O)c1ccc(NC(=O)C2CC(c3ccc(F)cc3)=NO2)cc1 (stereo not given)	none
N#CCC(=O)Nc1ccc(C(=O)OCC(=O)NNC(=O)c2cccs2)cc1	none (no result: Shiga inhibitor, CHX counter)
CCOc1cc(/C=C2/C(=O)ON=C2C)ccc1O	Pf growth 96h 0.093µM
CCOC(=O)c1sc(NCC2CCCO2)nc1C (stereo not given)	Pf growth 96h inconclusive, CHX counter active
COc1ccccc1-c1nc(-c2ccncc2)no1	Shiga inhibitor 79, CHX counter 32 (no result: Pf growth 96h)
CSc1nc(-c2ccc(Cl)cc2)c(C#N)c(=O)n1C	Pf growth 96h inconclusive, Pf growth 48h inconclusive
O=C(COC(=O)c1ccc(CO)cc1)Nc1ccc2ccccc2c1	none (no result: Shiga inhibitor, CHX counter)
CCc1ccc(NC(=O)C2CCC(CNC(=O)[C@@H]3Cc4ccccc4CN3)CC2)cc1 (stereo not given in full)	Pf growth 48h inconclusive, CHX counter 27.2
